Experimental data reported in PubChem BioAssay (NCATS).
Records with an inconclusive call do not appear. The source made the active and inactive calls. Unless noted, calls follow the shape of the dose curve; as a rule, active = well fitted curve in the direction sought with a large enough effect; inconclusive = small, poorly fitted or top-dose-only effect, or another doubt; inactive = no such curve, though single readings can be large; an effect the other way counts as inactive or inconclusive.

Tests used:
[1] = biological target: T1, Tyrosine-protein phosphatase non-receptor type substrate 1 (Homo sapiens) + Leukocyte surface antigen CD47 (Homo sapiens) (UniProt P78324+Q08722); experiment: CD47-SIRPalpha protein protein interaction - LANCE assay qHTS validation (AID 1347057; active = well fitted curve in the direction sought with a large enough effect in the signal ratio, with a control signal flat, not every such curve was filed as active; the % refers to the signal ratio; also: potency is read from the fitted curve at half-maximal effect)
Outline: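 First, His-tagged CD47 and Eu-labelled anti-His antibody met the compound for 30 min; next, site-specifically biotinylated SIRPalpha was added for 30 min; finally streptavidin-APC was added before reading the TR-FRET ratio.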

[2] = biological target: T1, Tyrosine-protein phosphatase non-receptor type substrate 1 (Homo sapiens) + Leukocyte surface antigen CD47 (Homo sapiens); experiment: CD47-SIRPalpha protein protein interaction - HTRF assay qHTS validation (AID 1347058; active = well fitted curve in the direction sought with a large enough effect in the signal ratio, not every such curve was filed as active; the % refers to the signal ratio;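 also: recombinant soluble extracellular CD47 with His tag and biotinylated SIRPalpha domains; series mostly up to about 38 µM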)
Outline: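 TR-FRET read (Ch1/Ch2 ratio) of soluble extracellular CD47 and Avi-biotinylated SIRPalpha domains in PBS pH 7.4 with 0.05% IGEPAL; 7-point compound titration. Sequential 30 min room-temperature steps; non-biotinylated SIRPalpha as control inhibitor.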

[3] = biological target: T1, Tyrosine-protein phosphatase non-receptor type substrate 1 (Homo sapiens) + Leukocyte surface antigen CD47 (Homo sapiens); experiment: CD47-SIRPalpha protein protein interaction - Alpha assay qHTS validation (AID 1347059);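 also: bead proximity luminescence from CD47 binding SIRPalpha after compound preincubation with SIRPalpha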
Outline: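 Binding is measured by AlphaScreen proximity: Ni-NTA acceptor beads capture His-CD47, streptavidin donor beads capture biotin-SIRPalpha. Each of three additions (SIRPalpha with compound, CD47, beads) incubates 30 min at room temperature protected from light.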

[4] = biological target: Parathyroid hormone/parathyroid hormone-related peptide receptor (Homo sapiens) (UniProt Q03431); experiment: qHTS for PTHR1 Agonists: Optimization Screen against the NCGC LOPAC library (AID 1347079);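 also: GloSensor cAMP luminescence in HEK-293 GP2 cells expressing human PTHR1 with IBMX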
Outline: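 Agonist readout: GloSensor cAMP luminescence, read after 15 min at room temperature. HEK-293-derived GP2 line carries PTHR1; compounds tested as a titration for 1 hr at 37C in presence of IBMX. M-PTH (1-15) served as control.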

[5] = qHTS for Inhibitors of the Functional Ribonucleoprotein Complex (vRNP) of Lassa (LASV) Arenavirus: LASV Primary Screen - GLuc reporter signal (AID 1347082; calls by dose curve; tested in HEK293 reporter line; also: series mostly up to about 57 µM; nearly all actives have a fitted effect of over 60% in size)
[6] = qHTS for Inhibitors of the Functional Ribonucleoprotein Complex (vRNP) of Lassa (LASV) Arenavirus: Viability assay - alamar blue signal for LASV Primary Screen (AID 1347083; calls by dose curve; tested in HEK293 reporter line; also: series mostly up to about 57 µM; nearly all actives have a fitted effect of over 80% in size)
[7] = qHTS for Inhibitors of the Functional Ribonucleoprotein Complex (vRNP) of Lymphocytic Choriomeningitis Arenaviruses (LCMV): Viability assay - alamar blue signal for LCMV Primary Screen (AID 1347085; calls by dose curve; tested in HEK293 reporter line; also: series mostly up to about 57 µM; nearly all actives have a fitted effect of over 80% in size)
[8] = biological target: Nucleoprotein (Lymphocytic choriomeningitis virus (strain Armstrong)) (UniProt P09992); experiment: qHTS for Inhibitors of the Functional Ribonucleoprotein Complex (vRNP) of Lymphocytic Choriomeningitis Arenaviruses (LCMV): LCMV Primary Screen - GLuc reporter signal (AID 1347086; calls by dose curve; also: series mostly up to about 57 µM; nearly all actives have a fitted effect of over 70% in size)

Measured: Potency

Sequence of Parathyroid hormone/parathyroid hormone-related peptide receptor (Homo sapiens) (Q03431 whole entry, looked up): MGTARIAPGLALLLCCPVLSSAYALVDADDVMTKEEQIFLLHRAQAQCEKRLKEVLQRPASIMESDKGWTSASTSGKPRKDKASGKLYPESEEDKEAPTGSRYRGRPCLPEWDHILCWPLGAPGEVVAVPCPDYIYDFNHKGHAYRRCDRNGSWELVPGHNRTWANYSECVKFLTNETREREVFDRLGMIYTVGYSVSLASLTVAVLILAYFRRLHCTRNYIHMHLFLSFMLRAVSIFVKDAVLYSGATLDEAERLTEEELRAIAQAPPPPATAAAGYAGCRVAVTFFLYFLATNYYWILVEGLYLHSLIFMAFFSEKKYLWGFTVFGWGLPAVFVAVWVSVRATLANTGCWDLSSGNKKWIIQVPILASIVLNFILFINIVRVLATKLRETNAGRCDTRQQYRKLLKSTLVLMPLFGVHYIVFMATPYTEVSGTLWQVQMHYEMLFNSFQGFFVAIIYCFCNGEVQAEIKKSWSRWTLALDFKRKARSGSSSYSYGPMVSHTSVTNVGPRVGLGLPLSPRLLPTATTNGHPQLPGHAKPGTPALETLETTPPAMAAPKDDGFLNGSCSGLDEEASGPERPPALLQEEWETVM
Sequence of Nucleoprotein (Lymphocytic choriomeningitis virus (strain Armstrong)) (P09992 whole entry, looked up): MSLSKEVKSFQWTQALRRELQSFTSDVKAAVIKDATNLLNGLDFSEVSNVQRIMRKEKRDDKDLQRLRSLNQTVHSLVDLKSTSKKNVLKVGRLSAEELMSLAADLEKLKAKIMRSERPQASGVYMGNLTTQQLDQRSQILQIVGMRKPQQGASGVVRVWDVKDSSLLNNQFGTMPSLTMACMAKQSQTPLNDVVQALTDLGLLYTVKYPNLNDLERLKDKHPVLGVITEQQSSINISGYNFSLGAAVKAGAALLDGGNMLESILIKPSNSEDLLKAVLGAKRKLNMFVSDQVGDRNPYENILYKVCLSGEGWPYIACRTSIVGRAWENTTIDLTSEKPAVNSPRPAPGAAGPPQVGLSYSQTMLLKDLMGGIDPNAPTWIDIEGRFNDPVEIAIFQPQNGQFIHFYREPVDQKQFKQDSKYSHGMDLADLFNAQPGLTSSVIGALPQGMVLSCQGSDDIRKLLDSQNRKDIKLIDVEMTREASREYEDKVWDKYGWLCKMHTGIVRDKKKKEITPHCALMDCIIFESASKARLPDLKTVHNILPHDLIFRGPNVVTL
T1 sequence (P78324 whole entry, looked up): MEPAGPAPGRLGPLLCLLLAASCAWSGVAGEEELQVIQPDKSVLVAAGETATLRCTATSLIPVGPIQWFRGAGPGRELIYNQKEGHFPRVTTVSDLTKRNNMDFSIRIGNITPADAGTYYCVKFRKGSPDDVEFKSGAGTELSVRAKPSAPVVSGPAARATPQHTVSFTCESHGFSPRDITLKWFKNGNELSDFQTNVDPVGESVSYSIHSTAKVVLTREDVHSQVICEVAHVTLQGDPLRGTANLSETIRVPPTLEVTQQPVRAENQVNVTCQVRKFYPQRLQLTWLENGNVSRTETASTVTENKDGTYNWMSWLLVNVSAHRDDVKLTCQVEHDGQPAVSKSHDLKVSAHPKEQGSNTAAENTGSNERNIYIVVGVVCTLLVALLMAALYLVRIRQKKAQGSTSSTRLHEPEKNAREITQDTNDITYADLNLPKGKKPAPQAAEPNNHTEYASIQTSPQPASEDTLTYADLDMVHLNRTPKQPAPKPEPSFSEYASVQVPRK
T1 sequence (Q08722 whole entry, looked up): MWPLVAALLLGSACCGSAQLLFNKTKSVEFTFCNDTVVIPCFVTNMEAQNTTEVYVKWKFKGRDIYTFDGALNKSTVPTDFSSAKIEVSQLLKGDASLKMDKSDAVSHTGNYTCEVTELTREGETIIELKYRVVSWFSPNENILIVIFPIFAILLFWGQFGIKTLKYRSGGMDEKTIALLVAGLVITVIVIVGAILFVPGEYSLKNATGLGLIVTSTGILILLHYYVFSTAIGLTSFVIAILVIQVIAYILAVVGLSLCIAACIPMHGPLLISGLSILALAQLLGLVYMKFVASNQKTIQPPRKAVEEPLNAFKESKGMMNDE

C=CCN1C[C@@H](C)N([C@H](c2ccc(C(=O)N(CC)CC)cc2)c2cccc(OC)c2)C[C@@H]1C
inactive: [1] | [2] | [3]

Nc1cc2c(ncn2CCOCP(=O)(O)O)c(=O)[nH]1
inactive: [1] | [2] | [3]

CC(C)(C)c1o[nH]c(=O)c1CC(N)C(=O)O (stereo not drawn)
not listed: [7] | [8]
inactive: all other assays above

COc1ccc(OC)c(C(O)C(C)N)c1 (stereo not drawn)
inactive: all assays above

CCn1cnc2c(Nc3cccc(Cl)c3)nc(N[C@@H]3CCCC[C@@H]3N)nc21
inactive: [1] | [2] | [3] | [4]

CCCC[N+]1(C)C2CC(OC(=O)[C@H](CO)c3ccccc3)CC1C1OC12 (stereo partly drawn)
inactive: all assays above

CCS(=O)(=O)Nc1cccc(C(=C2CCCCC2)c2cnc[nH]2)c1
inactive: all assays above

CP(=O)(O)C1=CCNCC1
inactive: all assays above

CC(C)(C)c1cc(C=C(C#N)C#N)cc(C(C)(C)C)c1O
inactive: [1] | [2] | [3] | [4]

OCc1cnc[nH]1
inactive: all assays above

CC(C)(O)[C@@H]1C2OC(=O)[C@@H]1[C@]1(O)C[C@H]3O[C@]34C(=O)O[C@H]2[C@]14C (tested in a mixture with another compound)
inactive: all assays above

C[C@H]1C2Cc3ccc(O)cc3[C@@]1(C)CCN2CC1CC1
inactive: [1] | [2] | [3]

NCCc1ccc(S(=O)(=O)F)cc1
inactive: all assays above

N#CCCN
inactive: all assays above

COc1ccc2[nH]cc(CCN)c2c1
inactive: all assays above

Nc1ccc(CCN2CCN(c3cccc(C(F)(F)F)c3)CC2)cc1
inactive: all assays above

CCCN(CCC)C1CCc2cccc(O)c2C1 (stereo not drawn)
inactive: all assays above

C[C@H](Cc1ccc2c(c1)OC(C(=O)O)(C(=O)O)O2)NC[C@H](O)c1cccc(Cl)c1
inactive: all assays above

CN1C2CCC1CC(OC(c1ccccc1)c1ccccc1N)C2 (stereo not drawn)
inactive: all assays above

C[N+](C)(C)CCOC(=O)CBr
inactive: all assays above

CCCN(CCC)[C@@H]1CCc2cccc(O)c2C1
inactive: all assays above

Ic1ccccc1CNC1C2CCN(CC2)C1C(c1ccccc1)c1ccccc1 (stereo not drawn)
inactive: [1] | [2] | [3] | [4]

CCCn1c(=O)c2[nH]c(C3CCCC3)nc2n(CCCOC(=O)c2ccc(S(=O)(=O)F)cc2)c1=O
inactive: all assays above

CCCN1CCC[C@@H](c2cccc(O)c2)C1
inactive: all assays above

Clc1ccc(N2CC3CCC(C2)N3)nn1
inactive: all assays above

O=C(NC1CN2CCC1CC2)c1cc2ccoc2cn1 (stereo not drawn)
inactive: [1] | [2] | [3]

NCCCP(=O)(O)O
inactive: all assays above

CC(C)NP(=O)(NC(C)C)OP(=O)(NC(C)C)NC(C)C
inactive: all assays above

CC1(C(=O)O)C2CCC(O2)C1(C)C(=O)O (stereo not drawn)
inactive: [1] | [2] | [3] | [4]

C[C@H](N)Cc1cccc(C(F)(F)F)c1
inactive: all assays above

C[N+](C)(C)CC#CCOC(=O)Nc1cccc(Cl)c1
inactive: all assays above

c1ccc2cc(CC3=NCCN3)ccc2c1
inactive: all assays above

CC(Cc1ccc(OCC(=O)O)cc1)NCC(O)c1cccc(Cl)c1 (stereo not drawn)
inactive: all assays above

CC(C)(C)OC(=O)NC1[C@H]2CNC[C@@H]12 (stereo partly drawn)
inactive: [1] | [2] | [3]

CCCCCCCCCCCCCC(=O)O[C@@H]1[C@@H](C)[C@@]2(O)[C@@H](C=C(CO)C[C@@]3(O)C(=O)C(C)=C[C@@H]23)C2C(C)(C)[C@@]21OC(C)=O (stereo partly drawn)
inactive: all assays above

CC(=O)NBr
inactive: all assays above

Clc1cc(I)cc(Cl)c1NC1=NCCN1
inactive: all assays above

CN(N=O)c1ccc(O)c(O)c1
active: [1] 18.5 µM
not listed: [2] | [3]
inactive: all other assays above

NC(N)=Nc1ccc2[nH]c3c(c2c1)C[C@@]1(O)[C@H]2Cc4ccc(O)c5c4[C@@]1(CCN2CC1CC1)[C@H]3O5
not listed: [2] | [4]
inactive: all other assays above

C[N+]1(C)C2CCC1CC(OC(=O)c1c[nH]c3ccccc13)C2 (stereo not drawn)
not listed: [1]
inactive: all other assays above

C=CCN1CC[C@]23c4c5ccc(O)c4O[C@H]2/C(=N/NC(=O)c2ccccc2)CC[C@@]3(O)[C@H]1C5
inactive: [4] | [5] | [6] | [7] | [8]

COc1ccc(CNC(=O)/C=C/c2ccc3[nH]cc(CCN(C)C)c3c2)cc1
not listed: [2]
inactive: all other assays above

O=C1/C(=C/c2ccccc2)C[C@@]2(O)[C@H]3Cc4ccc(O)c5c4[C@@]2(CCN3CC2CC2)[C@H]1O5
inactive: [1] | [3]

CN1CC[C@@]2(C)c3cc(OC(=O)Nc4ccccc4)ccc3N(C)[C@@H]12
not listed: [2] | [4]
inactive: all other assays above

Cc1c2ccncc2c(C)c2c1[nH]c1ccccc12
inactive: [1] | [2] | [3] | [5] | [8]

CC(N)[C@H](O)c1ccc(O)c(O)c1 (stereo partly drawn)
not listed: [2]
inactive: all other assays above

CN1CC[C@@]2(C)c3cc(O)ccc3N(C)C12 (stereo partly drawn)
not listed: [2]
inactive: all other assays above

CN(N=O)c1cc(O)ccc1O
not listed: [2] | [3]
inactive: all other assays above

NCC(CP(=O)(O)O)c1ccc(Cl)cc1 (stereo not drawn)
not listed: [2] | [4]
inactive: all other assays above
